{"source": "PubChem BioAssay AID2384", "about": "(Southern Research Specialized Biocontainment Screening …, 2010)", "note": "The whole screen tested about 2,300 compounds, of which about 1,100 (48%) were called active. So high a share suggests a set chosen from earlier hits. The list shows a part of the results. Potency and affinity values are given separately. Values without a mark were called inactive. How the calls were made is not given here."}
{"assay": "inhibitors in S. typhi counter-screen strain, dose response, counter-screen for PhoP regulon inhibitor project, fluorescence, 4 h (AID 2384)", "conditions": "S. typhi GFP reporter counter-screen; series mostly up to 150 µM; inhibition: at the top concentration", "units": {"inhibition": "%"}}
{"molecule": "CC(=O)c1cccc(NC(=O)CCC2CCCC2)c1", "inhibition": 27.3}
{"molecule": "CCC(=O)Nc1nnc(-c2ccco2)o1", "inhibition": 8.68}
{"molecule": "Cc1cc(=O)n(CC(C)C)c(O)c1C#N", "inhibition": -31.6}
{"molecule": "S=C1NCN(C2CCCCC2)CN1c1ccccc1", "inhibition": 9.4}
{"molecule": "CCc1nccc2c1[nH]c1ccccc12", "inhibition": -35.1}
{"molecule": "C=CCOc1ccc(-c2n[nH]c(=S)o2)cc1", "inhibition": 18.3}
{"molecule": "O=C1c2ccccc2C2=Nc3ccccc3SC(c3ccccc3F)C12", "note": "(configuration not stated)", "inhibition": 12.1}
{"molecule": "COc1ccc(NC2=Nc3ccccc3CC2)cc1", "inhibition": 12.3}
{"molecule": "Cc1cccc(NS(=O)(=O)c2ccc3c(c2)OCCO3)c1", "inhibition": 1.33}
{"molecule": "c1ccc(CNc2nc(-c3ccccn3)nc3ccccc23)cc1", "inhibition": 12}
{"molecule": "Cc1ccc(Cn2c(=N)c(C(=O)NCc3ccco3)cc3c(=O)n4ccccc4nc32)cc1", "inhibition": 12}
{"molecule": "CN(CCO)CC(O)Cn1cnc2c1c(=O)n(C)c(=O)n2C", "note": "(configuration not stated) (tested in a mixture with another compound)", "inhibition": 23.2}
{"molecule": "COc1ccc(N2CCN(C(=O)c3cc4c(s3)-c3ccccc3S(=O)(=O)C4)CC2)cc1", "inhibition": -5.98}
{"molecule": "c1ccc(-c2nnc(-c3c[nH]c4ccccc34)nc2-c2ccccc2)cc1", "inhibition": 3.86}
{"molecule": "O=c1oc2ccccc2c(O)c1C(c1ccccn1)c1c(O)c2ccccc2oc1=O", "inhibition": -5.58}
{"molecule": "CC(C)(C)n1nc2c(c1NC(=O)Cc1cccs1)CSC2", "inhibition": 4.74}
{"molecule": "CCCCN(C)C(=O)c1ccc(S(=O)(=O)N2CCOCC2)cc1", "inhibition": -3.07}
{"molecule": "COC(=O)c1ccc(S(=O)(=O)N2CCC(c3nc4ccccc4o3)CC2)cc1", "inhibition": -17.6}
{"molecule": "CN(C)CCCN(C(=O)c1cc2cc([N+](=O)[O-])ccc2s1)c1nc2cc3c(cc2s1)OCCO3", "inhibition": -3.58}
{"molecule": "O=C(NCc1cccnc1)C1c2ccccc2C(=O)N1Cc1ccccc1", "note": "(configuration not stated)", "inhibition": -11.2}
{"molecule": "CCOC(=O)c1c(C)sc2c1N(C(C)=O)c1cc(Cl)ccc1S2", "inhibition": 4.79}
{"molecule": "NC(=O)c1c(NC(=O)CSc2nc(N)cc(=O)[nH]2)sc2c1CCCC2", "inhibition": 5.04}
{"molecule": "CCOc1ccc(NC(=O)CN(C)C(=O)c2ccccc2CCc2ccccc2)cc1OCC", "inhibition": 1.33}
{"molecule": "O=C(CC(=O)NCc1ccccc1)NCc1ccccc1", "inhibition": -7.97}
{"molecule": "CCOCCCNC(=O)CN1CCN(Cc2ccccc2C)C1=O", "inhibition": -28.5}
{"molecule": "COC(=O)C1C(=O)C2=C(CC1C)Nc1ccccc1NC2c1ccc(C)s1", "note": "(configuration not stated)", "inhibition": -6.97}
{"molecule": "CCc1nn(CCCN2CCN(c3cccc(Cl)c3)CC2)c(=O)n1CCOc1ccccc1", "inhibition": 35}
{"molecule": "Cc1nn(Cc2ccccc2Cl)c2sc(C(=O)Nc3ccccc3N3CCOCC3)cc12", "inhibition": -13.9}
{"molecule": "CN1C(=O)C2(Nc3ccccc3-c3nc4ccccc4n32)c2ccccc21", "note": "(configuration not stated)", "inhibition": 15}
{"molecule": "Oc1c(Br)cc(Br)cc1CNc1ccccn1", "inhibition": 20.5}
{"molecule": "CC(C)N=C1NN=C(c2ccc(F)cc2)CS1", "inhibition": -1.84}
{"molecule": "Cc1c(O)cccc1C(=O)N[C@@H](CSc1ccccc1)[C@H](O)CN1C[C@H]2CCCC[C@H]2C[C@H]1C(=O)NC(C)(C)C", "inhibition": 25.7}
{"molecule": "Cn1c(CN2CCCCC2)nc2cc(NS(=O)(=O)c3ccc(Cl)cc3)ccc21", "inhibition": 29.6}
{"molecule": "COc1ccc(OCC(=O)Nc2ccc3c(c2)nc(CCN2CCC(C)CC2)n3C)cc1", "inhibition": -8.27}
{"molecule": "O=C(Nc1ccccc1)C1=C(O)CC(c2ccc(Cl)cc2)N2CCN=C12", "note": "(configuration not stated)", "inhibition": -11}
{"molecule": "O=c1c2cnn(-c3ccccc3)c2ncn1CCc1ccccc1", "inhibition": 12.7}
{"molecule": "O=C(NC(=O)c1ccccc1)OCC1CCCN2CCCCC12", "note": "(configuration not stated)", "inhibition": -11.2}
{"molecule": "COc1ccccc1NC(=O)Cn1nc(-c2ccncc2)nc1SCC(=O)NC1CCCC1", "inhibition": 11.8}
{"molecule": "C=CCn1c(C)c(C(C)=O)c(SC)nc1=S", "inhibition": 5.5}
{"molecule": "CCN(CC)Cc1c(C(=O)N/N=C/c2cccs2)nnn1-c1nonc1N", "inhibition": 19.4}
{"molecule": "Nc1nonc1C(=O)NCCN=Cc1cc(Cc2ccccc2)cc(Br)c1O", "inhibition": 26}
{"molecule": "CCOC(=O)c1c(C)[nH]c(C(=O)CN2C(=O)NC(C)(c3ccc4ccccc4c3)C2=O)c1C", "note": "(configuration not stated)", "inhibition": 6.12}
{"molecule": "CCOC(=O)C(NC(=O)c1cccnc1)(Nc1cccc(C)n1)C(F)(F)F", "note": "(configuration not stated)", "inhibition": -9.61}
{"molecule": "Nc1[nH]c(=O)ncc1F", "inhibition": -3.81}
{"molecule": "N#CCC(=O)N/N=C/c1ccccc1Cl", "inhibition": 7.9}
{"molecule": "CCN(CC)Cc1c(C(=O)N/N=C/c2cccc3ccccc23)nnn1-c1nonc1N", "inhibition": -54.3}
{"molecule": "COc1ccc(/C=N/NC(=O)c2cccnc2)cc1", "inhibition": 17.4}
{"molecule": "O=C(Nc1cccnc1)c1cc(Br)c(Br)s1", "inhibition": 17.9}
{"molecule": "O=C(N/N=C/c1cccnc1)c1cccc(Cl)c1", "inhibition": 32.1}
{"molecule": "CCN(CC)S(=O)(=O)c1cc(NC(=O)C2Cc3ccccc3C(=O)O2)ccc1C", "note": "(configuration not stated)", "inhibition": 20.1}
{"molecule": "Cc1ncc([N+](=O)[O-])n1CC(=O)NC1CCCC1", "inhibition": 7.22}
{"molecule": "CC(C)C(c1nnnn1Cc1ccccc1)N(CCCO)Cc1cc2cc3c(cc2[nH]c1=O)OCO3", "note": "(configuration not stated)", "inhibition": 3.39}
{"molecule": "COC(=O)c1ccc(CSc2ccc3nnc(-c4ccc(OC)c(OC)c4)n3n2)o1", "inhibition": -14.4}
{"molecule": "CCOc1ccc2nnnn2n1", "inhibition": 11.9}
{"molecule": "Cc1ccsc1/C=N/Nc1ccc(C(=O)O)cc1", "inhibition": 30.1}
{"molecule": "Cc1ccsc1/C=N/NC(=O)c1ccncc1", "inhibition": 13.8}
{"molecule": "CCOC(=O)C1Nc2c(F)cc(C)cc2C2c3ccccc3CC12", "note": "(configuration not stated)", "inhibition": 2.54}
